Bioassay records (PubChem BioAssay)
HT1080 IDH1KD tx – kills HT-1080 cells with IDH1 knockdown. HT-1080 IDH1 knockdown viability, ATP luminescence, 48 h. Potency, µM (top dose mostly 46.1 µM), inactives show at the highest dose activity, negative = toxicity, most hits filed as cytotoxic. 360,000 tested, 2% active;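 note: potency is the fitted concentration of half-maximal effect; 0% = DMSO wells and -100% = cell-free medium wells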
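IDH1KD HT-1080 cells, 750/well, RPMI + 5% FBS; compound pinned after 2 h settling; 48 h, 37 °C; CellTiter-Glo luminescence; % activity normalised to DMSO and no-cell wells; curves fitted, classed by r2 and efficacy.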
DT40 TDP1 no CPT – qHTS for Inhibitors of human tyrosyl-DNA phosphodiesterase 1 (TDP1): qHTS in cells in absence of CPT; 420,000 tested, 15% active; DT40 Tdp1-/- hTDP1 cells, no CPT, ATP luminescence, 48 h; Potency, µM (doses to about 46.2 µM), without a hit: at the top dose activity change, negative = growth inhibition, usual class: inhibitors; note: potency is the fitted concentration of half-maximal effect; nearly all actives have a fitted effect of over 55% in size
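Growth of hTDP1-complemented DT40 Tdp1-knockout cells is measured by ATP luminescence after at least 48 hr compound exposure at 37 °C, with DMSO substituting for the 20 nM CPT used in the parallel screen.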
HT1080-NT tox – kills 2HG-producing HT-1080-NT fibrosarcoma cells; 360,000 tested, 1.6% active; HT-1080-NT fibrosarcoma viability, CellTiter-Glo ATP luminescence, 48 h; Potency, µM (series often up to 46.1 µM), for the others: at the top dose activity, negative = less viability, most hits filed as cytotoxic;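 note: NT is the 2HG producing partner of a matched IDH1 knockdown line; potency is the fitted concentration of half-maximal effect; 0% = DMSO-treated cells and -100% = media-only wells without cells; nearly all actives have a fitted effect of over 55% in size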
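Fibrosarcoma NT cells, 750 per well in 5% FBS RPMI, were exposed to compound for 48 hours. Viability: CellTiter-Glo luminescence.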
IL-1B inflam inh – blocks inflammasome-driven IL-1 beta release. activity change, % at 57.5 µM. THP-1 LPS/ATP IL-1B secretion, AlphaLISA, 16 h; active compounds read low. AID 743279. 360,000 tested, 4.7% active; in the data active = activity change below about -50%; inconclusive = mostly about -30% to -49%
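THP-1 cells pretreated 1 hr with compounds (up to 57.5 uM final), then stimulated with LPS (250 ng/mL final) plus ATP (1.25 mM final); secreted IL-1B measured by AlphaLISA after 16 hr, decreased signal indicating inhibition.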
TDP1 cell CPT – DT40-hTDP1 cell growth loss with CPT; chicken DT40 Tdp1-/-;hTDP1 cells + 20 nM CPT, ATP luminescence, 48 h; Potency, µM (series often up to 46.2 µM), for inactives: at the top dose activity change, negative = growth inhibition, hits mostly inhibitors; 420,000 tested, 12% active; note: potency is the fitted concentration of half-maximal effect; nearly all actives have a fitted effect of over 55% in size
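Cell growth measured by CellTiter-Glo luminescence after a minimum 48 h, 37 C compound exposure with 20 nM CPT in Tdp1-knockout DT40 cells stably expressing hTDP1, seeded 400/well; qHTS titration format.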
* marks the source's active call; other numbers are inactive results; i = inactive; ? = inconclusive; nt = not tested or not shown; ! = not active in a repeat; [ ] = dose if it differs, or a comment. Compounds with a hit are over-represented: about 19% of the library has one in this group of screens. Unless noted, calls come from the whole dose curve; as a rule, active = well fitted curve in the direction sought with a large enough effect; inconclusive = small, poorly fitted or top-dose-only effect, or another doubt; inactive = no such curve, though single readings can be large; an effect the other way counts as inactive or inconclusive. Unless noted, % is set by controls: 0 for no effect and ±100 for the full control effect.

SMILES | HT1080 IDH1KD tx | DT40 TDP1 no CPT | HT1080-NT tox | IL-1B inflam inh | TDP1 cell CPT
COc1cc(NC(=O)c2nccn2C)cc(C(=O)Nc2cccc(C(F)(F)F)c2)c1 | ? | 6.5µM* | ? | 61 | ?
O=C(CN1c2ccccc2Sc2ccccc21)N/N=C/c1ccc(Cl)cc1 | -11% | ? | -13% | -15 | ?
C[C@@H]1CNC(=O)c2c(C(=O)NCc3ccc(CNC(=O)OC(C)(C)C)cc3)ncn21 | 1% | 21µM* | 1% | 1 | ?
Cc1cc2nsnc2c(S(=O)(=O)NCC(=O)O)c1C | 0% | -2% | 20% | 10 | -1%
c1ccc2c(N3CCCCC3)ncnc2c1 | -17% | 21µM* | -20% | 27 | ?
CCOC(=O)N(C)c1c(CC)nc2c(OCc3ccc(C(F)(F)F)cc3)cccn12 | ? | 13µM* | ? | -9 | ?
CN1CCN(c2ccc(-c3ccc4ccccc4n3)cc2)CC1 | ? | 18µM* | ? | -65* | ?
COc1cccc(S(=O)(=O)N(C)C[C@@H]2Oc3ncc(C#CCN(C)C)cc3C(=O)N([C@H](C)CO)C[C@H]2C)c1 | 4% | ? | 5% | -16 | -21%
CCOC(=O)C1CCCN(C(=O)c2cc(Nc3ccc(OC)cc3)nc3ccccc23)C1 (stereo unspecified) | -9% | 15µM* | 0% | -1 | 21µM*
CCC(CO)Oc1cc(NCc2ccc(O)cc2)c2ncn(C(C)C)c2c1 (stereo unspecified) | -6% | -15% | -7% | -11 | ?
CCCCn1c(SCc2ccc(Cl)cc2)nc2c1c(=O)[nH]c(=O)n2C | ? | 13µM* | -22% | 1 | 13µM*
CCOC(=O)C1=C(C)NC2=C(C(=O)c3ccccc32)C1c1ccc([N+](=O)[O-])o1 (stereo unspecified) | -5% | 16µM* | -27% | -66* | 23µM*
CC(C)(C)c1ccc(OCCC(=O)Nc2cccc(S(=O)(=O)N3CCCC3)c2)cc1 | -9% | ? | -9% | 2 | ?
CC(=O)c1cc2c(cc1N/C(=N/S(=O)(=O)c1ccc(C)cc1)c1ccc(Cl)cc1)OCO2 | 16% | -1% | 15% | 27 | ?
COCCNC(=O)C1CCCN(Cc2cccc(Cl)c2)CC1 (stereo unspecified) | 0% | -14% | 20% | 16 | -23%
CC(C)Oc1ccc(CNC(=O)Cc2ccc(NC(=O)N3CCSc4ncccc43)cc2)cc1 | nt | 16µM* | nt | nt | 16µM*
COc1cccc(NC(=O)N(CCCN2CCOCC2)C(C)c2cc3cccc(OC)c3o2)c1 (stereo unspecified) | -2% | ? | -6% | -2 | -25%
Nc1cnn(Cc2ccccc2F)c1 | ? | 21µM* | ? | 16 | ?
CCc1ccccc1NC(=O)Cn1c(=O)n(Cc2ccccc2)c(=O)c2c(C)c(C(=O)N(C)C)sc21 | nt | -9% | nt | nt | ?
COc1ccc(OC)c(/C=C/C(=O)N2C(=O)c3cccc(N)c3C2=O)c1 | 16µM* | 5.2µM* | ? | -121* | 4.6µM*
NS(=O)(=O)c1ccc(CNC(=O)CNC(=O)c2ccc(F)cc2)cc1 | -1% | -8% | 18% | 17 | -8%
O=C(N/N=C/c1ccc([N+](=O)[O-])cc1)c1ccc(COc2ccccc2-c2ccccc2)cc1 | 6% | 13µM* | -6% | 0 | ?
N#CC1=C(SCC(=O)NC2CC2)NC(=O)C(C#N)C12CCCCC2 (stereo unspecified) | 1% | -13% | 10% | 23 | -1%
Cc1[nH]c2ccccc2c1C1(O)C(=O)N(Cc2ccccc2)c2ccc(Br)cc21 (stereo unspecified) | nt | 4.6µM* | nt | nt | 4.1µM*
O=S(=O)(NCCCc1ccccc1)c1ccccc1 | 6% | 2% | 3% | 15 | -6%
SMILES | HT1080 IDH1KD tx | DT40 TDP1 no CPT | HT1080-NT tox | IL-1B inflam inh | TDP1 cell CPT
Cc1ccc(S(=O)(=O)N(C)CC(=O)Nc2cccc3c2CCCC3)cc1 | -12% | ? | -1% | 8 | -18%
O=[N+]([O-])c1ccccc1/C=C1\C=Cc2ccccc21 | nt | -24% | nt | nt | 8%
CCCCCCCCNS(=O)(=O)CCNCCc1ccccc1 | -6% | ? | -3% | ? | -29%
CCOc1ccccc1NS(=O)(=O)c1ccc(-c2cnc(C3CC3)o2)cc1 | 0.21µM* | 0.023µM* | 0.21µM* | 66 | 0.0082µM*
COc1ccc(OC)c(-c2cc(C(=O)Nc3c(C)nn(Cc4ccc(Cl)cc4)c3C)no2)c1 | ? | 21µM* | -14% | -63* | ?
CC(C)Oc1ccc(CNC(=O)C2CCN(c3nc4ccccc4nc3C(F)(F)F)CC2)cc1 | nt | 5.8µM* | nt | nt | 4.1µM*
CC(CNC(=O)CCn1c(=O)c2cccn2c2ccc(F)cc21)c1ccccc1 (stereo unspecified) | 3% | ? | 0% | 0 | 13µM*!
O=C(NCC(c1ccco1)N1CCOCC1)C1CCCCC1 (stereo unspecified) | 9% | -3% | 3% | -5 | 7%
Cn1c(O)c(C=Nc2ccc(Br)cc2)sc1=O | 2% | ? | 1% | 12 | 2%
O=C(Nc1cccc(CNCCc2c[nH]c3ccccc23)c1)c1ccccc1Cl | ? | 18µM* | ? | ? | ?
Cc1cc(C(=O)Nc2ccc(N3CCOCC3)cc2)c2ccccc2n1 | -3% | -16% | -1% | 7 | 4%
O=C(Nc1nc(-c2ccccc2)cs1)C1c2ccccc2Oc2ccccc21 | -5% | -22% | -19% | 19 | -22%
Nc1nc(SCC(=O)Nc2ncc(C(F)(F)F)cc2Cl)n[nH]1 | 15% | 3% | 11% | -12 | 1%
COCOCCn1cc(CN2CCS(=O)(=O)N(Cc3ccc(-c4ccc(Cl)cc4)cc3)C(C)C2=O)nn1 (stereo unspecified) | -10% | 21µM* | -21% | -15 | 23µM*
CCn1cc(C(=O)N[C@H](C(=O)NCCCN2CCOCC2)C(C)C)c(=O)c2cc3c(cc21)OCO3 | 10% | 18% | 12% | 4 | -13%
CC(C)c1ccc(/C=N/NC(=O)c2cccc(Cl)c2)cc1 | 21µM* | 5.8µM* | 23µM* | -15 | 10µM*
C=CCN(C(=O)c1csnn1)C(C(=O)NCc1ccccc1)c1cccs1 (stereo unspecified) | 14% | -11% | 12% | 1 | 4%
O=C(NCc1cccc(Cl)c1)c1ccc(-c2ccc(F)c(F)c2)c2ccoc12 | -20% | ? | -14% | 0 | ?
CCC(C)c1ccccc1N1CC(C(=O)Nc2cccc(S(=O)(=O)N3CCOCC3)c2)CC1=O (stereo unspecified) | 1% | 18µM* | -2% | i | 18µM*
COc1ccc(NC(=O)c2cc(-c3cc(Cl)ccc3C)n[nH]2)cc1OC | -25% | ? | -20% | -52* | ?
